The list is not random: actives were taken first. Their share in the collection is about 2.2%.
MEKK3 PB1 HTS – raises or lowers MEK5 binding to the human MEKK3 PB1 domain | Q99759 | bead-based flow cytometry, Alexa488-MEK5 binding to MEKK3; actives lie on both sides; 0 = blocked by unlabeled MEK5, 100 = vehicle | binding response (% of control), % at 10 µM | 1.4% of 290,000 active | AID 1529;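 active = binding response more than 3 SD above or below the average of its plate-row segment, actives on both sides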;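 note: Alexa488 bead fluorescence after subtracting the streptavidin-only scavenger bead signal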
Target sequence (Q99759 whole entry, looked up, the tested form may be a part): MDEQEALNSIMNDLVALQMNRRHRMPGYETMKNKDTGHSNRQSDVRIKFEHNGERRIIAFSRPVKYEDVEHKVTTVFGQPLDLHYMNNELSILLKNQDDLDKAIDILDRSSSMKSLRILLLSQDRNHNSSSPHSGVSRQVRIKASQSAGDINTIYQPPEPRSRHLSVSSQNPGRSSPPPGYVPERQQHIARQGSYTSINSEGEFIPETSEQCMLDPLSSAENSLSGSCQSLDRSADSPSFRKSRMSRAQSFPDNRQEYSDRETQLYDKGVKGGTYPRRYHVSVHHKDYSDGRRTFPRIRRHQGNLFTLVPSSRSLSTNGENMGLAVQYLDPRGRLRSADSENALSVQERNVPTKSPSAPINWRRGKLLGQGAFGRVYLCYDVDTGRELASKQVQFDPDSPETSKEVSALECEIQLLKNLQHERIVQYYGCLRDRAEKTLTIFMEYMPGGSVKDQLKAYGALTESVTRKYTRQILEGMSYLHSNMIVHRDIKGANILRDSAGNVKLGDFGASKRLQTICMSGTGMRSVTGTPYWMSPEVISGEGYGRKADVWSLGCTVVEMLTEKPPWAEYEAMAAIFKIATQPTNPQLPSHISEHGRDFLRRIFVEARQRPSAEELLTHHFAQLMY
VLA-4 inh – inhibition in a human VLA-4 binding assay | P13612 | VLA-4 expressing cells, ligand binding flow cytometry | inhibition, % (about 7 µM as worked out from the volumes in the protocol) | 0.2% of 330,000 active | AID 2557; in the data active = inhibition above about 50%
MEKK2mut PB1 HTS – signal of MEK5 binding to mutant human MEKK2 PB1 domain. bead flow cytometry, Alexa488-MEK5 binding to MEKK2 mutant. percent response, % at 10 µM. 0.35% of 290,000 active. AID 1530; in the data active = percent response above about 24%, passing the limit was not always enough
MEKK2 WT-MEK5 – raises or lowers MEK5 binding to wildtype human MEKK2 PB1 domain. Q9Y2U5. AID 1531. binding response (% of control), % at 10 µM. 1.1% of 290,000 active. bead flow cytometry, Alexa488-MEK5 binding to MEKK2 WT; actives lie on both sides; in the data active = binding response below about 67% or above about 130%
MEKK2wt confirm – raises or lowers MEK5 binding to wildtype human MEKK2, retest. AID 1892. 2.4% of 5,900 active. shares compounds with MEKK3 PB1 HTS. bead flow cytometry, Alexa488-MEK5 binding to MEKK2 WT; actives lie on both sides. binding response (% of control), % at 10 µM; in the data active = binding response below about 16% or above about 210%; inactive = in between
MEKK2mut confirm – signal of MEK5 binding to mutant human MEKK2, retest | shares compounds with MEKK3 PB1 HTS | bead flow cytometry, Alexa488-MEK5 binding to MEKK2 mutant | percent response, % at 10 µM | 2% of 5,900 active | AID 1893; in the data active = percent response mostly above about 71%, no sharp cut-off; inactive = mostly below about 38%;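 note: higher means compound restores mutant binding toward wildtype level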
MEKK3-MEK5 inh – confirmation of inhibitors of MEK5 binding to human MEKK3. 1.8% of 5,900 active. binding response (% of control), % at 10 µM. shares compounds with MEKK3 PB1 HTS. AID 1894. bead flow cytometry, Alexa488-MEK5 binding to MEKK3; stronger effect = lower value;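 active = binding response below 72% of control, or above a set upper limit, though filed actives all read lower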;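 note: 100% = DMSO only wells and 0% = binding blocked by excess unlabeled MEK5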
The depositor's hits bear a star; / = no result shown; [ ] = dose if it differs, or a comment.

SMILES | MEKK3 PB1 HTS | VLA-4 inh | MEKK2mut PB1 HTS | MEKK2 WT-MEK5 | MEKK2wt confirm | MEKK2mut confirm | MEKK3-MEK5 inh
CC(C)(C)c1ccc(/C=C/C(=O)N2CCOCC2)cc1 | 134* | 13 | 0 | 105 | 101 | 1 | 102
COc1ccccc1OCCNS(=O)(=O)c1ccc2oc3ccccc3c2c1 | 138* | 8 | 3 | 109 | 104 | 1 | 102
COc1ccc(CNCCC(c2ccc(OC(C)C)cc2)c2ccccc2OC)cc1 (configuration not stated) | 112 | 7 | 47* | 193* | 181 | 41 | 111
CCN1/C(=C\c2ccc3cc(C)ccc3[n+]2CC)Sc2cc(C)c(C)cc21 | 44*[inhibitor] | / | 15 | 29* | 15*[inhibitor] | -29 | 61*
O=S(=O)(NC1CC2CCC1C2)c1ccc2c(c1)OCCO2 (configuration not stated) | 2.0*[inhibitor] | 9 | -26 | 3.0*[inhibitor] | 96 | 1 | 102
CCn1c(C)[n+](Cc2ccccc2)c2ccc(Cl)cc21 | 3.0*[inhibitor] | -5 | -46 | 5.0*[inhibitor] | 100 | 4 | 103
N=C(N)c1ccc(OCCCCCOc2ccc(C(=N)N)cc2)cc1 | 69 | 31 | 12 | 150* | 97 | -14 | 66*
CC(C)(O)C#Cc1ccc(C(=O)N2CCN(c3ccc(Cl)cc3)CC2)cc1 | 49*[inhibitor] | 2 | -15 | 55 | 103 | -1 | 103
COCCN(C(=S)Nc1cccc(OC)c1)C1CCN(C(C)C)CC1 | 137* | -6 | 0 | 108 | 106 | 6 | 101
CN1C(=O)N(CC(=O)N2CCN(S(=O)(=O)c3ccc(Cl)s3)CC2)C(=O)C12CCCCC2 | / | 6 | / | / | / | / | /
COc1ccc(NC2CC(=O)N(c3ccc(C(=O)O)cc3)C2=O)cc1 (configuration not stated) | 130* | 5 | 0 | 108 | 97 | 5 | 102
Cc1ccccc1/C=N/Nc1nc2ccccc2[nH]1 | 99 | 19 | -13 | 104 | / | / | /
NC(N)=N/N=C/c1ccc(Cl)c(Cl)c1 | 104 | 11 | 17 | 124 | / | / | /
COc1ccc(C(CCN2CCCC(C)C2)c2c(OC)cc(OC)c3c(C)cc(=O)oc23)cc1 (configuration not stated) | 120 | 4 | 7 | 138* | 117 | 6 | 104
CCOc1ccc(C2N(c3cc(C)on3)C(=O)C3CCCN32)cc1OC (configuration not stated) | -1.0*[inhibitor] | 11 | -17 | -2.0*[inhibitor] | 108 | 6 | 104
CC(=O)Oc1cccc(C(=O)Nc2ccc(NC(=O)c3cccs3)cc2)c1 | 96 | 3 | -5 | 93 | / | / | /
CC(C)C[C@H](NC(=O)c1nc[nH]c1C(=O)N[C@@H](CC(C)C)C(=O)OC(C)(C)C)C(=O)OCc1ccccc1 | 102 | -8 | -8 | 99 | / | / | /
NS(=O)(=O)c1ccc(CCNC(=O)c2cc3ccccc3s2)cc1 | 98 | -12 | 5 | 100 | / | / | /
COc1ccc(C)cc1NC(=O)C/C(C)=N/NC(=O)Cc1cccc2ccccc12 | 98 | -1 | -8 | 95 | / | / | /
COc1cccc(CN(C)CC(=O)NNC(=O)c2ccc(Cl)cc2)c1 | 94 | -15 | 6 | 94 | / | / | /
O=C(O)c1ccc(-c2nnc(-c3ccc([N+](=O)[O-])cc3)o2)cc1 | 112 | 4 | 26* | 115 | 98 | -6 | 93
Cc1ccc2nc(N(CCCN(C)C)C(=O)COc3ccc(Cl)cc3)sc2c1 | 109 | 11 | 44 | 180* | 149 | 25 | 100
CCOC(=O)c1c(CN2CCN(Cc3ccccc3)CC2)n(C)c2cc(Br)c(OC)cc12 | 105 | 0 | 7 | 135* | 173 | 38 | 108
COc1cc2c(cc1NC(=O)c1ccc3c(c1)OCO3)oc1ccccc12 | 99 | -3 | -34 | -5.0*[inhibitor] | 95 | -4 | 99
COc1cccc(NC(=O)N2CCN(c3cccc(C)c3C)CC2)c1 | 0.0*[inhibitor] | -11 | -17 | 0.0*[inhibitor] | 98 | 0 | 103
CCOCC(=O)N1CCN(c2ccccc2OC)CC1 | 103 | 5 | 53* | 123 | 100 | -5 | 100

Bioassay records deposited in PubChem BioAssay by NMMLSC.
